# Paper PMC11062922 (Nature Chemical Biology, 2023)
# Read-outs that look alike come from different tables or passages of the source.
# Columns and labels:
# Conditions in all cases: read-out: apparent Kd, n = 1
# [1] = system: ACVR1
# [2] = system: CDK6
# [3] = system: CLK1
# [4] = system: MAP2K1
# [5] = compound concentrations:100 nM and 1000 nM (sheet 'Lestaurtinib' of Supplementary Table 1),run:Lestaurtinib_02422_R1,Plate:MR006
# [6] = compound concentrations:100 nM and 1000 nM (sheet 'Lestaurtinib' of Supplementary Table 1),run:Lestaurtinib_02443_R3,Plate:MR009
# [7] = compound concentrations:100 nM and 1000 nM (sheet 'Lestaurtinib' of Supplementary Table 1),run:Lestaurtinib_02572_R1,Plate:MR015
# [8] = compound concentrations:100 nM and 1000 nM (sheet 'Lestaurtinib' of Supplementary Table 1),run:Lestaurtinib_02577_R1,Plate:MR016
# [9] = compound concentrations:100 nM and 1000 nM (sheet 'Lestaurtinib' of Supplementary Table 1),run:Lestaurtinib_02584_R3,Plate:MR017
# [10] = compound concentrations:100 nM and 1000 nM (sheet 'Lestaurtinib' of Supplementary Table 1),run:Lestaurtinib_02748_R1,Plate:MR024
# [11] = compound concentrations:100 nM and 1000 nM (sheet 'Lestaurtinib' of Supplementary Table 1),run:Lestaurtinib_02766_R3,Plate:MR027
# [12] = compound concentrations:100 nM and 1000 nM (sheet 'Lestaurtinib' of Supplementary Table 1),run:Lestaurtinib_02896_R1,Plate:MR030
# [13] = compound concentrations:100 nM and 1000 nM (sheet 'Lestaurtinib' of Supplementary Table 1),run:Lestaurtinib_02367_R1,Plate:MR003
# [14] = compound concentrations:100 nM and 1000 nM (sheet 'Lestaurtinib' of Supplementary Table 1),run:Lestaurtinib_02381_R1,Plate:MR004
# [15] = compound concentrations:100 nM and 1000 nM (sheet 'Lestaurtinib' of Supplementary Table 1),run:Lestaurtinib_02496_R3,Plate:MR013
# [16] = compound concentrations:100 nM and 1000 nM (sheet 'Lestaurtinib' of Supplementary Table 1),run:Lestaurtinib_02765_R3,Plate:MR026
# [17] = compound concentrations:100 nM and 1000 nM (sheet 'Lestaurtinib' of Supplementary Table 1),run:Lestaurtinib_02367_R2,Plate:MR003
# [18] = compound concentrations:100 nM and 1000 nM (sheet 'Lestaurtinib' of Supplementary Table 1),run:Lestaurtinib_02438_R3,Plate:MR008
# [19] = compound concentrations:100 nM and 1000 nM (sheet 'Lestaurtinib' of Supplementary Table 1),run:Lestaurtinib_02443_R1,Plate:MR009
# [20] = compound concentrations:100 nM and 1000 nM (sheet 'Lestaurtinib' of Supplementary Table 1),run:Lestaurtinib_02443_R2,Plate:MR009
# [21] = compound concentrations:100 nM and 1000 nM (sheet 'Lestaurtinib' of Supplementary Table 1),run:Lestaurtinib_02473_R1,Plate:MR010
# [22] = compound concentrations:100 nM and 1000 nM (sheet 'Lestaurtinib' of Supplementary Table 1),run:Lestaurtinib_02473_R2,Plate:MR010
# [23] = compound concentrations:100 nM and 1000 nM (sheet 'Lestaurtinib' of Supplementary Table 1),run:Lestaurtinib_02566_R1,Plate:MR014
substance,measurement,setting,value
Lestaurtinib,potency estimated from few doses,"[1]; compound concentrations:100 nM and 1000 nM (sheet 'Lestaurtinib' of Supplementary Table 1),run:Lestaurtinib_02339_R2,Plate:MR001",1510 nM
same,potency estimated from few doses,"[1]; compound concentrations:100 nM and 1000 nM (sheet 'Lestaurtinib' of Supplementary Table 1),run:Lestaurtinib_02407_R1,Plate:MR005",1540 nM
same,potency estimated from few doses,[1]; [5],1350 nM
same,potency estimated from few doses,[1]; [6],946 nM
same,potency estimated from few doses,"[1]; compound concentrations:100 nM and 1000 nM (sheet 'Lestaurtinib' of Supplementary Table 1),run:Lestaurtinib_02473_R3,Plate:MR010",958 nM
same,potency estimated from few doses,[1]; [7],671 nM
same,potency estimated from few doses,[1]; [8],1530 nM
same,potency estimated from few doses,"[1]; compound concentrations:100 nM and 1000 nM (sheet 'Lestaurtinib' of Supplementary Table 1),run:Lestaurtinib_02577_R3,Plate:MR016",1360 nM
same,potency estimated from few doses,[1]; [9],1580 nM
same,potency estimated from few doses,[1]; [10],1460 nM
same,potency estimated from few doses,[1]; [11],1420 nM
same,potency estimated from few doses,[1]; [12],1240 nM
same,potency estimated from few doses,"[2]; compound concentrations:100 nM and 1000 nM (sheet 'Lestaurtinib' of Supplementary Table 1),run:Lestaurtinib_02339_R3,Plate:MR001",1400 nM
same,potency estimated from few doses,[2]; [13],1630 nM
same,potency estimated from few doses,[2]; [14],1670 nM
same,potency estimated from few doses,"[2]; compound concentrations:100 nM and 1000 nM (sheet 'Lestaurtinib' of Supplementary Table 1),run:Lestaurtinib_02407_R2,Plate:MR005",1670 nM
same,potency estimated from few doses,[2]; [6],2020 nM
same,potency estimated from few doses,[2]; [15],1830 nM
same,potency estimated from few doses,"[2]; compound concentrations:100 nM and 1000 nM (sheet 'Lestaurtinib' of Supplementary Table 1),run:Lestaurtinib_02601_R1,Plate:MR018",1350 nM
same,potency estimated from few doses,[2]; [16],1590 nM
same,potency estimated from few doses,[2]; [12],1370 nM
same,potency estimated from few doses,"[2]; compound concentrations:100 nM and 1000 nM (sheet 'Lestaurtinib' of Supplementary Table 1),run:Lestaurtinib_03260_R1,Plate:MR033",914 nM
same,potency estimated from few doses,"[2]; compound concentrations:100 nM and 1000 nM (sheet 'Lestaurtinib' of Supplementary Table 1),run:Lestaurtinib_03260_R3,Plate:MR033",157 nM
same,potency estimated from few doses,"[3]; compound concentrations:100 nM and 1000 nM (sheet 'Lestaurtinib' of Supplementary Table 1),run:Lestaurtinib_02364_R1,Plate:MR002",130 nM
same,potency estimated from few doses,"[3]; compound concentrations:100 nM and 1000 nM (sheet 'Lestaurtinib' of Supplementary Table 1),run:Lestaurtinib_02364_R3,Plate:MR002",175 nM
same,potency estimated from few doses,[3]; [17],153 nM
same,potency estimated from few doses,"[3]; compound concentrations:100 nM and 1000 nM (sheet 'Lestaurtinib' of Supplementary Table 1),run:Lestaurtinib_02367_R3,Plate:MR003",240 nM
same,potency estimated from few doses,"[3]; compound concentrations:100 nM and 1000 nM (sheet 'Lestaurtinib' of Supplementary Table 1),run:Lestaurtinib_02407_R3,Plate:MR005",176 nM
same,potency estimated from few doses,[3]; [5],88.2 nM
same,potency estimated from few doses,"[3]; compound concentrations:100 nM and 1000 nM (sheet 'Lestaurtinib' of Supplementary Table 1),run:Lestaurtinib_02422_R2,Plate:MR006",4.49 nM
same,potency estimated from few doses,"[3]; compound concentrations:100 nM and 1000 nM (sheet 'Lestaurtinib' of Supplementary Table 1),run:Lestaurtinib_02422_R3,Plate:MR006",115 nM
same,potency estimated from few doses,"[3]; compound concentrations:100 nM and 1000 nM (sheet 'Lestaurtinib' of Supplementary Table 1),run:Lestaurtinib_02437_R1,Plate:MR007",132 nM
same,potency estimated from few doses,"[3]; compound concentrations:100 nM and 1000 nM (sheet 'Lestaurtinib' of Supplementary Table 1),run:Lestaurtinib_02437_R2,Plate:MR007",160 nM
same,potency estimated from few doses,[3]; [18],124 nM
same,potency estimated from few doses,[3]; [19],154 nM
same,potency estimated from few doses,[3]; [20],115 nM
same,potency estimated from few doses,[3]; [6],133 nM
same,potency estimated from few doses,[3]; [21],93.7 nM
same,potency estimated from few doses,[3]; [22],131 nM
same,potency estimated from few doses,"[3]; compound concentrations:100 nM and 1000 nM (sheet 'Lestaurtinib' of Supplementary Table 1),run:Lestaurtinib_02482_R3,Plate:MR011",170 nM
same,potency estimated from few doses,"[3]; compound concentrations:100 nM and 1000 nM (sheet 'Lestaurtinib' of Supplementary Table 1),run:Lestaurtinib_02487_R2,Plate:MR012",196 nM
same,potency estimated from few doses,[3]; [15],84.6 nM
same,potency estimated from few doses,[3]; [23],131 nM
same,potency estimated from few doses,"[3]; compound concentrations:100 nM and 1000 nM (sheet 'Lestaurtinib' of Supplementary Table 1),run:Lestaurtinib_02566_R3,Plate:MR014",151 nM
same,potency estimated from few doses,[3]; [7],130 nM
same,potency estimated from few doses,"[3]; compound concentrations:100 nM and 1000 nM (sheet 'Lestaurtinib' of Supplementary Table 1),run:Lestaurtinib_02572_R2,Plate:MR015",137 nM
same,potency estimated from few doses,[3]; [8],206 nM
same,potency estimated from few doses,[3]; [9],202 nM
same,potency estimated from few doses,"[3]; compound concentrations:100 nM and 1000 nM (sheet 'Lestaurtinib' of Supplementary Table 1),run:Lestaurtinib_02601_R2,Plate:MR018",232 nM
same,potency estimated from few doses,"[3]; compound concentrations:100 nM and 1000 nM (sheet 'Lestaurtinib' of Supplementary Table 1),run:Lestaurtinib_02606_R2,Plate:MR019",69.6 nM
same,potency estimated from few doses,"[3]; compound concentrations:100 nM and 1000 nM (sheet 'Lestaurtinib' of Supplementary Table 1),run:Lestaurtinib_02606_R3,Plate:MR019",167 nM
same,potency estimated from few doses,"[3]; compound concentrations:100 nM and 1000 nM (sheet 'Lestaurtinib' of Supplementary Table 1),run:Lestaurtinib_02624_R1,Plate:MR020",235 nM
same,potency estimated from few doses,"[3]; compound concentrations:100 nM and 1000 nM (sheet 'Lestaurtinib' of Supplementary Table 1),run:Lestaurtinib_02624_R2,Plate:MR020",113 nM
same,potency estimated from few doses,"[3]; compound concentrations:100 nM and 1000 nM (sheet 'Lestaurtinib' of Supplementary Table 1),run:Lestaurtinib_02624_R3,Plate:MR020",160 nM
same,potency estimated from few doses,"[3]; compound concentrations:100 nM and 1000 nM (sheet 'Lestaurtinib' of Supplementary Table 1),run:Lestaurtinib_02724_R2,Plate:MR021",179 nM
same,potency estimated from few doses,"[3]; compound concentrations:100 nM and 1000 nM (sheet 'Lestaurtinib' of Supplementary Table 1),run:Lestaurtinib_02724_R3,Plate:MR021",163 nM
same,potency estimated from few doses,"[3]; compound concentrations:100 nM and 1000 nM (sheet 'Lestaurtinib' of Supplementary Table 1),run:Lestaurtinib_02741_R1,Plate:MR023",211 nM
same,potency estimated from few doses,[3]; [10],237 nM
same,potency estimated from few doses,"[3]; compound concentrations:100 nM and 1000 nM (sheet 'Lestaurtinib' of Supplementary Table 1),run:Lestaurtinib_02752_R1,Plate:MR025",146 nM
same,potency estimated from few doses,"[3]; compound concentrations:100 nM and 1000 nM (sheet 'Lestaurtinib' of Supplementary Table 1),run:Lestaurtinib_02765_R1,Plate:MR026",278 nM
same,potency estimated from few doses,[3]; [16],244 nM
same,potency estimated from few doses,"[3]; compound concentrations:100 nM and 1000 nM (sheet 'Lestaurtinib' of Supplementary Table 1),run:Lestaurtinib_02766_R1,Plate:MR027",143 nM
same,potency estimated from few doses,[3]; [11],154 nM
same,potency estimated from few doses,"[3]; compound concentrations:100 nM and 1000 nM (sheet 'Lestaurtinib' of Supplementary Table 1),run:Lestaurtinib_02768_R2,Plate:MR028",141 nM
same,potency estimated from few doses,"[3]; compound concentrations:100 nM and 1000 nM (sheet 'Lestaurtinib' of Supplementary Table 1),run:Lestaurtinib_02768_R3,Plate:MR028",135 nM
same,potency estimated from few doses,"[3]; compound concentrations:100 nM and 1000 nM (sheet 'Lestaurtinib' of Supplementary Table 1),run:Lestaurtinib_02795_R1,Plate:MR022",93.8 nM
same,potency estimated from few doses,"[3]; compound concentrations:100 nM and 1000 nM (sheet 'Lestaurtinib' of Supplementary Table 1),run:Lestaurtinib_02802_R3,Plate:MR029",22.2 nM
same,potency estimated from few doses,[3]; [12],136 nM
same,potency estimated from few doses,"[3]; compound concentrations:100 nM and 1000 nM (sheet 'Lestaurtinib' of Supplementary Table 1),run:Lestaurtinib_02896_R2,Plate:MR030",82.8 nM
same,potency estimated from few doses,"[3]; compound concentrations:100 nM and 1000 nM (sheet 'Lestaurtinib' of Supplementary Table 1),run:Lestaurtinib_03172_R3,Plate:MR031",134 nM
same,potency estimated from few doses,"[3]; compound concentrations:100 nM and 1000 nM (sheet 'Lestaurtinib' of Supplementary Table 1),run:Lestaurtinib_03252_R1,Plate:MR032",130 nM
same,potency estimated from few doses,"[3]; compound concentrations:100 nM and 1000 nM (sheet 'Lestaurtinib' of Supplementary Table 1),run:Lestaurtinib_03252_R2,Plate:MR032",25.4 nM
same,potency estimated from few doses,"[3]; compound concentrations:100 nM and 1000 nM (sheet 'Lestaurtinib' of Supplementary Table 1),run:Lestaurtinib_03260_R2,Plate:MR033",248 nM
same,potency estimated from few doses,"[4]; compound concentrations:100 nM and 1000 nM (sheet 'Lestaurtinib' of Supplementary Table 1),run:Lestaurtinib_02339_R1,Plate:MR001",2070 nM
same,potency estimated from few doses,[4]; [13],825 nM
same,potency estimated from few doses,[4]; [17],1420 nM
same,potency estimated from few doses,[4]; [14],579 nM
same,potency estimated from few doses,"[4]; compound concentrations:100 nM and 1000 nM (sheet 'Lestaurtinib' of Supplementary Table 1),run:Lestaurtinib_02381_R2,Plate:MR004",1760 nM
same,potency estimated from few doses,"[4]; compound concentrations:100 nM and 1000 nM (sheet 'Lestaurtinib' of Supplementary Table 1),run:Lestaurtinib_02381_R3,Plate:MR004",2000 nM
same,potency estimated from few doses,[4]; [5],1620 nM
same,potency estimated from few doses,"[4]; compound concentrations:100 nM and 1000 nM (sheet 'Lestaurtinib' of Supplementary Table 1),run:Lestaurtinib_02438_R2,Plate:MR008",1630 nM
same,potency estimated from few doses,[4]; [18],1400 nM
same,potency estimated from few doses,[4]; [19],1540 nM
same,potency estimated from few doses,[4]; [20],1360 nM
same,potency estimated from few doses,[4]; [21],1690 nM
same,potency estimated from few doses,[4]; [22],1430 nM
same,potency estimated from few doses,[4]; [23],656 nM
